Reference: PubChem BioAssay (NCI)
About 83,000 compounds went through this panel and 20% of them were active in at least one assay; those are over-represented in the sample as a whole.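 Note: values are percent growth. 100 is the growth of untreated cells, values between 100 and 0 indicate rising inhibition; between -100 and 0 indicates cell death.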 Values without a mark were called inactive. Activity calls are given as the source filed them. The calls were made as follows: active = growth percent below 10; inactive = the rest.

Columns and labels:
Test in all cases: NCI-60 one-dose screen, 48 h (100 = growth as untreated, 0 = no growth, -100 = all killed)
Settings in all cases: 10 µM unless noted
T-47D breast = test system: T-47D breast
BT-549 breast = test system: BT-549 breast
MDA-MB-435 melanoma = test system: MDA-MB-435 melanoma
SW-620 colon = test system: SW-620 colon
MCF7 breast = test system: MCF7 breast
HCT-116 colon = test system: HCT-116 colon
HCC-2998 colon = test system: HCC-2998 colon
KM12 colon = test system: KM12 colon

Structure (SMILES)	growth (T-47D breast)	growth (BT-549 breast)	growth (MDA-MB-435 melanoma)	growth (SW-620 colon)	growth (MCF7 breast)	growth (HCT-116 colon)	growth (HCC-2998 colon)	growth (KM12 colon)
CCOC(=O)Cc1cnc(N/N=C(\C)c2cc3ccccc3o2)s1	70.5%	109%	108%	96.9%	81.3%	96.4%	105%	–
COc1ccc(/C=C(\C#N)n2nnc3ccc(Cl)cc32)cc1	51.1%	68%	-22.8% (active)	11.8%	18.6%	39%	87.3%	39.3%
Fc1cnccc1C1CC(c2ccc(N3CCNCC3)cc2)=NN1 (stereo unspecified)	82.2%	85.3%	105%	93.5%	73%	73.8%	–	–
Nc1nc(N)c(-c2ccc(Cl)c(Cl)c2)c(CBr)n1	91.6%	59.7%	49.8%	42%	76.7%	42%	71.7%	–
O=C(CN1C(=O)S/C(=C\C(Cl)=C\c2ccccc2)C1=O)NCCc1ccc(O)cc1	11.4%	22.1%	2.68% (active)	4.78% (active)	20.1%	-78.8% (active)	66.8%	–
Cc1c2cnccc2c(C)c2c1c1cc(C#N)ccc1n2C	-1.04% (active)	-62% (active)	-57.6% (active)	-0.262% (active)	-12.2% (active)	-22.9% (active)	-68.7% (active)	2.89% (active)
COc1ccc(/C=N/NC(=O)c2ccc(-n3cc(-c4ccccc4)nn3)cc2)cc1OC	98.3%	92.9%	98.4%	116%	75.3%	92.7%	113%	104%
O=C(Cn1cc(CSc2nc3ccccc3o2)nn1)Nc1ccc(F)cc1F	116%	113%	114%	112%	92.5%	109%	111%	116%
O=S(=O)(c1ccccc1)n1cc2c(c1)-c1nc(Nc3ncccn3)sc1CC2	53%	63.8%	61.5%	65.1%	49.5%	23.1%	85%	82.8%
COc1c(B(O)O)cccc1-c1cc(C)c2c(ccc3[nH]ncc32)n1	84.1%	23.1%	92%	63.5%	71.8%	41.7%	105%	83.1%
CCOC(=O)c1nn(-c2ccc(S(N)(=O)=O)cc2)c2nc(C)cc(=O)n12	106%	106%	105%	106%	92.4%	106%	109%	102%
COC(=O)/C=C1/SC(=Nc2ccc(C(F)(F)F)cc2)N(CCc2c[nH]c3ccc(O)cc23)C1=O	17.3%	-32.7% (active)	24%	3.9% (active)	12.5%	-71.9% (active)	-61.4% (active)	18.3%
COCCn1cc(-c2nc(-c3cc4cccnc4[nH]3)cs2)c2cc(OC)ccc21	-12.4% (active)	1.78% (active)	52.4%	48.4%	0.765% (active)	30.3%	57.6%	1.17% (active)
Cc1cc(C(=O)Nc2ncc(Cc3cccc(C(F)(F)F)c3)s2)c2ccccc2n1	12.1%	34.7%	-27.3% (active)	17.3%	10.2%	18%	25.6%	15.5%
COc1ccc(-c2cc(-c3cc(OC)c(OC)c(OC)c3)c(C#N)c(=O)n2CCCCC(=O)NO)cc1	50.7%	92.7%	37.7%	47.9%	66.5%	25.1%	87.5%	73.1%
O=C1/C(=C/c2ccccc2O)CC/C1=C\c1ccccc1O	47.3%	2% (active)	26.4%	55.1%	24.3%	16.7%	104%	75.7%

Structure (SMILES)	growth (T-47D breast)	growth (BT-549 breast)	growth (MDA-MB-435 melanoma)	growth (SW-620 colon)	growth (MCF7 breast)	growth (HCT-116 colon)	growth (HCC-2998 colon)	growth (KM12 colon)
COc1cc(-c2cncn2-c2ccc(-c3nc4ccc(F)cc4s3)cc2)ccc1F	76.3%	85.3%	87.4%	54.3%	64.3%	37.7%	80.2%	81.7%
O=S(=O)(Nc1ccc(Cl)c(C(F)(F)F)c1)c1ccc(-c2cnc(C3CC3)o2)cc1	12.8%	23.7%	2.82% (active)	22.4%	15.4%	10.1%	25.1%	8.14% (active)
COc1cc2c(cc1OC)C(C)N(S(N)(=O)=O)CC2 (stereo unspecified)	93.1%	91.8%	110%	107%	103%	89.4%	98.1%	112%
COC(=O)c1nc(-c2ccccc2)oc1S(=O)(=O)Cc1ccccc1	59.9%	80.1%	100%	32.9%	78.5%	68.9%	111%	96.4%
COc1ccc2cc1Oc1ccc(cc1)C[C@H]1c3c(cc4c(c3Oc3cc5c(cc3OC)CCN(C)[C@@H]5C2)OCO4)CCN1C	115%	52%	19%	55.3%	34.6%	19.2%	59.9%	55.2%
C[PH+](c1nc2ccccc2nc1[PH+](C)C(C)(C)C)C(C)(C)C.C[PH+](c1nc2ccccc2nc1[PH+](C)C(C)(C)C)C(C)(C)C.[Au+].[Cl-] (stereo unspecified)	-79.9% (active)	-74.4% (active)	-79.3% (active)	-100% (active)	-84.3% (active)	-100% (active)	-100% (active)	-99.3% (active)
O=C1/C(=C/c2ccccc2Br)COc2ccc(O)cc21	83.7%	53.9%	40.9%	18.3%	9.13% (active)	18.6%	100%	23.9%
O=C(c1ccccc1)c1ccc(C2CCCCC2)cc1	85.7%	115%	99.8%	93.4%	95.7%	83.8%	107%	103%
C=CCOC(=O)Nc1cccn([C@H](Cc2ccccc2)C(=O)NCCC(C)C)c1=O	93.8%	132%	108%	109%	92.8%	109%	105%	110%
COC(=O)[C@@H](CCCCNC(=O)[C@]12CCC(C)(C)C[C@@H]1C1=CC[C@@H]3[C@@]4(C)C/C(=C/c5ccco5)C(=O)C(C)(C)[C@@H]4CC[C@@]3(C)[C@]1(C)CC2)NC(=O)[C@]12CCC(C)(C)C[C@@H]1C1=CC[C@@H]3[C@@]4(C)C/C(=C/c5ccco5)C(=O)C(C)(C)[C@@H]4CC[C@@]3(C)[C@]1(C)CC2	94.7%	106%	93.9%	112%	104%	100%	103%	103%
O=C(Nc1ccc(OS(=O)(=O)c2ccc(F)cc2)cc1)C1CCCCCC1	81.4%	80.5%	97.3%	88.9%	92.1%	84.5%	78.9%	70.3%
CCCC/C=C/[C@@H]1C[C@H]1CCO	95.9%	96.8%	102%	102%	87.5%	90.6%	102%	103%
c1ccc(Cn2cc3c(c2)-c2oncc2CC3)cc1	42.1%	82.9%	-34.7% (active)	23.9%	18.8%	9.28% (active)	4.68% (active)	13.6%
O=C(CN1C(=O)NC2NC(=O)NC21)N/N=C/c1ccccc1[N+](=O)[O-] (stereo unspecified)	104%	97.9%	104%	105%	85.1%	107%	118%	104%
COc1ccc(CNc2c3ccccc3nc3ccccc23)cc1	44.9%	80.1%	40.2%	25.6%	12.6%	9.53% (active)	38.6%	33.2%
Cn1ccnc1C(=O)/C=C/c1ccc(C(=O)Nc2ccccc2O)cc1	2.47% (active)	28.4%	69.3%	10.3%	10.2%	11.6%	82.7%	15.2%
